# Bioassay records: PubChem BioAssay, National Center for Advancing Translational Sciences (NCATS)
# HCMV antiviral: human cytomegalovirus inhibition. HFF cells, HCMV-luciferase reporter, 72 h; hits give low values. activity change, negative = inhibition, % at 57.5 µM. 410,000 tested, 4.5% active. AID 1259415; in the data active = activity change below about -60%; inconclusive = no clear call, values can overlap the other calls; inactive = above about -39%
#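 Luciferase read-out from HCMV-luciferase-infected HFFs (MOI 1 PFU/cell) 72 h post infection at 37C; compounds added after 16 h cell attachment; activity normalized between buffer-only basal and Salinomycin (10uM) inhibitor controls.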
# Pf growth 48h: inhibits P. falciparum growth in the first generation, 48 h. P. falciparum luciferase growth in erythrocytes, 48 h. Potency, µM (series often up to 28.7 µM), for inactives: top-dose activity change, negative = inhibition, actives largely listed as inhibitors. 310,000 tested, 5.9% active; also: potency is read from the fitted curve at half-maximal effect
#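 Compounds are pin-transferred into medium, infected erythrocytes (2% hematocrit, 0.1% parasitemia final) are added, and plates sit one parasite generation at 37 C in 5% CO2. Detection reagent is then added and luminescence measured.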
# Pf growth 96h: P. falciparum growth inhibition at 96 hours. 320,000 tested, 6.9% active. P. falciparum luciferase reporter growth, 96 h. Potency, µM (highest dose often 28.7 µM), without a hit: at the highest dose activity change, negative = inhibition, actives largely listed as inhibitors; also: potency is read from the fitted curve at half-maximal effect
#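 Parasite growth measured via integrated firefly luciferase reporter in P. falciparum. Infected erythrocytes at 2% hematocrit, 0.05% parasitemia final were treated 96 hours at 37 C under 5% CO2, and luminescence was read.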
# HCV inh: blocks hepatitis C virus. Huh7.5.1 HCVcc-Cre infection, luciferase reporter, 44 h. Potency, µM (series often up to 41.8 µM), without a hit: at the top dose activity change, negative = inhibition, actives largely listed as inhibitors. 340,000 tested, 3.4% active. AID 651820; also: potency is read from the fitted curve at half-maximal effect
#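 Seed cells (1,000/well) for 4 h; treat with compound and infect with HCVcc-Cre, moi about 0.5. Incubate 44 h, then detect luciferase activity.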
# * hit, by the source's call; ? = inconclusive; nt = not tested or not shown; ! = not active in a repeat. Sampled rows, rich in hits. Any-hit rate of the full collection: about 13%. Unless noted, calls follow the shape of the dose curve; as a rule, active = well fitted inhibition curve with a large enough effect; inconclusive = small, poorly fitted or top-dose-only effect, or another doubt; inactive = no such curve, though single readings can be large or run the other way. % is scaled to controls: 0 for no effect and ±100 for the full control effect.
SMILES,HCMV antiviral,Pf growth 48h,Pf growth 96h,HCV inh
O=C(NC1CC(=O)N(c2ccccc2)C1)c1ccc(S(=O)(=O)N2CCCCC2)cc1 (centres undefined),23.1,nt,nt,nt
O=C(Nc1cccc2ccccc12)NC1Cc2ccccc2C1,-3.9,32.5%,?,-3.9%
CCCC(=O)OC[C@H]1CN(C2CCCC2)S(=O)(=O)c2c(F)cccc2O1,-0.4,nt,nt,nt
C=CCOCC(O)Cn1c(N2CCCC2)nc2c1c(=O)[nH]c(=O)n2C (centres undefined),-5.6,5.2%,6.57µM*,7.1%
CCCN(CCC)C(=O)Cn1c(=O)n(-c2cccc(OC)c2)c(=O)c2c3c(sc21)CCCC3,-17.5,nt,nt,nt
Cc1nn(-c2ccccc2)c2c1C(c1ccc(Cl)cc1)N(c1ccccc1)C(=O)N2 (centres undefined),?,13.1µM*,13.1µM*,?
CC(=O)Nc1cc2c(ccc3ccccc32)oc1=O,-6.8,3.7%,0.0%,-13.8%
CC(C)CC(=O)Nc1cccc(-c2cn3cccnc3n2)c1,81.9,nt,nt,nt
CC(/C=N/NC(=O)c1cc(-c2ccc(Cl)cc2)nc2ccccc12)=C\c1ccco1,-83.2*,nt,?,?
Brc1ccccc1-c1nnc(SCc2nc3ccccc3s2)o1,129.0,250.3%,277.6%,?
O=C(O)CC(CC(=O)Nc1ccc(-n2ccc(C(F)(F)F)n2)cc1)c1ccccc1 (centres undefined),67.9,?,48.8%,8.4%
CCN(CC)CCC(=O)Nc1cccc2c1C(=O)c1ccccc1C2=O,-99.2*,-85.9%,10.4µM*,?
COc1cc2nc(N3CCN(c4cc(C)ccc4C)CC3)nc(N)c2cc1OC,-98.3*,1.85µM*,0.0%,7.08µM*
COc1cc(OC)cc(-c2cc3nc4c(c(N5CCN(c6ncccn6)CC5)n3n2)CCCC4)c1,58.2,1.31µM*,4.5%,-30.0%
Cc1nonc1NC(=O)CSc1nc(C23CC4CC(CC(C4)C2)C3)nc2ccccc12,-68.8*,?,?,?
Cc1cc(C)nc(NC(=NCCc2c[nH]c3ccccc23)NC(=O)C(C)(C)C)n1,-19.4,10.4µM*,4.65µM*,-27.8%
COc1ccccc1C(=O)Nc1c(C(=O)Nc2cc(Cl)ccc2C)sc2nc(C)cc(C)c12,-101.9*,nt,nt,nt
CN(C)S(=O)(=O)c1cccc(-c2nnc(SCc3ccc4c(c3)OCCO4)o2)c1,9.0,16.5µM*,?,?
Cc1ccc(-c2nc3cc(NC(=O)c4cc(Br)ccc4Cl)ccc3o2)cc1,11.9,nt,nt,nt
COc1ccc2c(c1)c1c(c(=O)n(-c3cccc(Cl)c3)c(=O)n1C)n2C,3.0,nt,nt,nt
COc1ccccc1CNc1nc(NCCOc2ccccc2)c2sccc2n1,-39.0,nt,nt,nt
COC(=O)[C@@]1(Sc2ccc(OC)cc2)CC(=O)N(c2ccc(OC)cc2)[C@@H]1c1ccc(OC(C)C)c(OC)c1,-4.8,nt,nt,nt
N/C(Cc1ccc(Cl)cc1)=N\OC(=O)C1CCCCC1,17.8,5.86µM*,42.8%,16.1%
C=Cn1cc[n+](CC(=O)c2ccc(Cl)cc2)c1,1.2,?,?,15.1%
COc1ccc2c(/C=N/NS(=O)(=O)c3ccc(C)cc3)c[nH]c2c1,7.7,0.0%,6.1%,?
SMILES,HCMV antiviral,Pf growth 48h,Pf growth 96h,HCV inh
Cc1ccc(-n2ncc3c(NC4CCCCC4)ncnc32)cc1C,41.2,nt,nt,nt
O=[N+]([O-])c1cc(C(F)(F)F)cc([N+](=O)[O-])c1Sc1n[nH]c(C(F)(F)F)n1,12.3,5.22µM*,?,15.1%
CCC(=NCc1cc(OC)cc(OC)c1)c1c(O)n(C)c(=O)n(C)c1=O,-89.9*,nt,20.3%,6.31µM*
COc1cccc(OC)c1C(=O)Nc1ccc2c(c1)CCCN2S(=O)(=O)c1ccc(C)cc1,-64.2*!,?,?,?
N#Cc1nc(-c2ccccc2Cl)oc1NCC1CCCO1 (centres undefined),25.7,nt,-13.4%,12.6µM*
O=C(COc1ccc(Cl)cc1)NC1=NN(c2ccccc2)C(=O)C1,-19.6,7.8%,8.28µM*,11.4%
N#CC1=C(N)Oc2c(c(=O)oc3ccccc23)C1c1ccc(OC(=O)N2CCOCC2)cc1 (centres undefined),-26.5,9.28µM*,11.7µM*,6.3%
